About 83,000 compounds went through this panel and 20% of them were active in at least one assay; those are over-represented in the sample as a whole.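 Plates (96-well) were seeded with cells, treated with compound at one concentration, and incubated for 48 hours before percent growth was determined.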 A number with no mark means an inactive call. Active and inactive are the calls of the source. How the source made its calls: active means growth percent below 10; inactive means the rest.
system: MDA-MB-468 breast; test: NCI-60 one-dose screen, 48 h (100 = growth as untreated, 0 = no growth, -100 = all killed); conditions: 10 µM unless noted

In the case of `CCOC(=O)C1=C(N)Oc2c(sc3c(C)cccc23)C1c1ccc(Cl)cc1` (stereo not given), the growth is reported as -2.2% (active).
In the case of `COC(=O)c1c2c(c(C)[n+]([O-])c1C)C(=O)C=C(NCc1ccccc1)C2=O`, the growth is reported as -68.9% (active).
With `Cc1nc(Nc2n[nH]c3c2CN(C(=O)N[C@H](CN(C)C)c2ccccc2)C3(C)C)c2sccc2n1` the growth was -44.3% (active).
`COc1ccc2cc(-c3ccc(-c4ccc(C(=N)N)s4)s3)ccc2c1` was tested, and the growth was -51.7% (active).
With `COc1ccc(/C=N\NC(=O)c2cc(-c3ccc(Br)cc3)n(-c3ccc(S(N)(=O)=O)cc3)n2)cc1` the growth was -1.98% (active).
With `COc1ccccc1S(=O)(=O)Nc1ccc2c3c(cc(CCC(=O)NCCCCNc4cccc5c4C(=O)N(C4CCC(=O)NC4=O)C5=O)cc13)C(=O)N2C` (stereo not given) the growth was -35.5% (active).
For `CN(C)c1ccc(C(c2ccc(O)cc2)c2ccc(N(C)C)cc2)cc1`, the growth was 1.1% (active).

Point of comparison: `O=C(Nc1ncc(Cc2cc(C(F)(F)F)ccc2Cl)s1)C(=S)N1CCOCC1`, growth 84.3%. Against it:
- COc1ccc(N2CCN(C(=O)c3sc4nc(C)c(Br)c(C)c4c3N)CC2)cc1 — higher, 109%
- Nc1nc(N(Cc2ccccc2)c2ccccc2)c2cn[nH]c2n1 — lower, 33.3%
- CC(C)Sc1nc(-c2ccccc2)c(C#N)c(N2CCOCC2)n1 — lower, 80.9%
- COc1ccc(CN2C(=O)OC(C)(COC(C)=O)C2=O)cc1 (stereo not given) — higher, 92.9%
- COc1cc(NC(=O)c2cccc(-c3cc(=O)c4c(OC)c(OC)c(OC)cc4o3)c2)cc(OC)c1OC — lower, 47.4%
- Cc1nccc2c3ccc(OCc4cn(Cc5ccc(Br)cc5)nn4)cc3n(CCCc3ccccc3)c12 — higher, 93.4%
- Cc1ccc(C(=O)NC2c3ccccc3Oc3ccccc32)cc1 — lower, 41.8%
- O=C(CSc1nnc(-c2ccc(Cl)cc2)n1-c1ccccc1)Nc1ccc(Br)cc1 — lower, 59.1%
- CCOC(=O)c1c(C)oc2ncnc(N3CCN(C(=O)COc4ccc(C(C)(C)C)cc4)CC3)c12 — lower, 60.9%
- CC(C)/C=C/CC[C@](C)(O)[C@H]1CC[C@]2(C)[C@@H]1CC[C@@H]1[C@@]3(C)C/C(=C/c4cccc(C(F)(F)F)c4)C(=O)C(C)(C)[C@@H]3CC[C@]12C — higher, 104%
- CSc1nc2c(c(=O)[nH]1)C(c1ccc(Cl)cc1)C1=C(N2)/C(=C/c2ccc(Cl)cc2)CNC1 (stereo not given) — lower, 48.4%
- COc1ccc(NC(=O)CSc2nc3ccccc3c(=O)n2-c2ccccc2C(F)(F)F)c(OC)c1OC — higher, 93.2%
- Cc1cc(N)n(S(=O)(=O)c2oc(-c3ccccc3)nc2C#N)n1 — lower, 72.9%
- O=C(/C(=C\c1c(-c2ccccc2)[nH]c2ccccc12)S(=O)(=O)c1ccccc1)c1ccccc1 — lower, 32.9%
- Fc1ccc(CNc2cccc3[nH]c(C(F)(F)F)nc23)cc1 — higher, 99.7%
- CN(C)CCn1c2ccc(N)cc2c2nc3ccccc3nc21 — lower, 23.7%
- COCCn1c(-c2csc(-c3cn(C)c4ccc(OC)cc34)n2)cc2cccnc21 — lower, 37.9%
- CCCCOCc1cc(CN2CCN(C)CC2)c(O)c2ncccc12 — lower, 46.1%
- COc1ccc(/C=N\N2CCOCC2)cc1OC1CCCC1 — higher, 117%
- COCCOc1cc2ncnc(N3CCN(c4ncc(S(=O)(=O)N5CCCCC5)cn4)CC3)c2cc1OCCOC — lower, 75.3%
- CC(C)Cc1ccc(C(C)C(=O)NCc2c[nH]c3ccc(Cl)cc23)cc1 (stereo not given) — lower, 80.7%
- Nc1ccc(Cl)c(S(=O)(=O)O)c1 — higher, 99.3%
- C(=C(\C1=NCCN1)n1cnc2ccccc21)/c1ccc2ccccc2c1 — lower, 26.2%
- CS(=O)(CCCCN=C=S)=NC(=O)c1c(F)c(F)c(F)c(F)c1F (stereo not given) — lower, 72.6%
- Cc1cnc(Nc2ccc(OCCN3CCCC3)cc2)nc1NCc1ccco1 — lower, 80.8%
- COCCc1ccc(OCC(O)CNC(C)C)cc1 (stereo not given) — higher, 113%
- O=c1cc(/C=N\Nc2nc(-c3ccc(Cl)cc3Cl)cs2)c2cc(Cl)ccc2o1 — higher, 102%
- Cc1cccc([N+](=O)[O-])c1Cl — higher, 92.4%
- Nc1ccc(Cl)cn1 — higher, 102%
- CCn1c(Sc2nnc(NC(C)=O)s2)nc2c1c(=O)n(C)c(=O)n2C — higher, 87.5%
- COc1cc(-c2nn(-c3ccccc3)cc2-c2ccnc(NCCNS(=O)(=O)c3ccc(Cl)cc3)n2)ccc1Cl — lower, 31.2%
- N#Cc1cccc(OCc2nc(N)nc(N)c2-c2ccc(Cl)c(Cl)c2)c1 — lower, 19.3%

From PubChem BioAssay (NCI)
